Assay results as given in the supplement of paper PMC10849652.
About 8,800 targets were measured; listed, in parts, are those with a hit and a random draw of the rest. About 0.5% of all pairs of compound and target were hits. A number with no mark means an inactive call.

Key:
Assay in all cases: log2 fold change, soluble protein after heating vs DMSO (PISA); higher = thermal stabilisation; K562 lysate, 10 uM; active = over 0.2 and 3.5 SD of the protein, either way, in both replicates (recomputed)
vemurafenib = compound: CCCS(=O)(=O)Nc1ccc(F)c(C(=O)c2c[nH]c3ncc(-c4ccc(Cl)cc4)cc23)c1F [vemurafenib]
Method in brief: (§1)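 Dounce homogenisation of K562 pellets in PBS pH 7.4 with 1 mM MgCl2 produced a crude extract, used at 1 mg/mL protein. Exposure to 10 μM compound lasted 30 min, and aliquots were then heated for 3 min across 48°C-58°C, pooled and brought to 0.5% NP-40 at 4°C. The supernatant after 21,000xg for 90 min was quantified by TMTpro 16plex LC-MS/MS with channel sums equalised. Duplicate values are given as log-two fold change in thermal stability relative to solvent controls.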

[1] = compound: CCCS(=O)(=O)Nc1ccc(F)c(C(=O)c2c[nH]c3ncc(Cl)cc23)c1F
Method in brief: as §1

barasertib = compound: CCN(CCCOc1ccc2c(Nc3cc(CC(=O)Nc4cccc(F)c4)[nH]n3)ncnc2c1)CCOP(=O)(O)O [barasertib]
Method in brief: as §1

[2] = compound: CC[C@@H]1C(=O)N(C)c2cnc(Nc3ccc(C(=O)NC4CCN(C)CC4)cc3OC)nc2N1C1CCCC1
Method in brief: as §1

volasertib = compound: CC[C@@H]1C(=O)N(C)c2cnc(Nc3ccc(C(=O)N[C@H]4CC[C@H](N5CCN(CC6CC6)CC5)CC4)cc3OC)nc2N1C(C)C [volasertib]
Method in brief: as §1

[3] = compound: CCn1c(C(=O)N(C2CC2)C2CC2)cc2c3c(ncn3C)c(Nc3cc(C)n(C)n3)nc21
Method in brief: as §1

[4] = compound: CCn1cc(-c2ccnc3[nH]c(-c4cccc(CN(C)C)c4)cc23)c(-c2ccc(NC(=O)N(C)C)cc2)n1
Method in brief: as §1

[5] = compound: CN1CCC(CNc2ccc3ncc(-c4cccc(OC(F)(F)F)c4)n3n2)CC1
Method in brief: as §1

saracatinib = compound: CN1CCN(CCOc2cc(OC3CCOCC3)c3c(Nc4c(Cl)ccc5c4OCO5)ncnc3c2)CC1 [saracatinib]
Method in brief: as §1

sotrastaurin = compound: CN1CCN(c2nc(C3=C(c4c[nH]c5ccccc45)C(=O)NC3=O)c3ccccc3n2)CC1 [sotrastaurin]
Method in brief: as §1

alvocidib = compound: CN1CC[C@H](c2c(O)cc(O)c3c(=O)cc(-c4ccccc4Cl)oc23)[C@H](O)C1 [alvocidib]
Method in brief: as §1

Tubastatin A = compound: CN1CCc2c(c3ccccc3n2Cc2ccc(C(=O)NO)cc2)C1 [Tubastatin A]
Method in brief: as §1

[6] = compound: CNC(=O)C1=CC=CC=C1NC2=NC(=NC=C2Cl)NC3=C(C=C(C=C3)N4CCOCC4)OC
Method in brief: as §1

defactinib = compound: CNC(=O)c1ccc(Nc2ncc(C(F)(F)F)c(NCc3nccnc3N(C)S(C)(=O)=O)n2)cc1 [defactinib]
Method in brief: as §1

[7] = compound: CNc1nc(-c2ccc3c(N)n[nH]c3c2)cc(N2C[C@@H](C(=O)NC3CCCCC3)CC[C@H]2C)n1
Method in brief: as §1

encorafenib = compound: COC(=O)N[C@@H](C)CNc1nccc(-c2cn(C(C)C)nc2-c2cc(Cl)cc(NS(C)(=O)=O)c2F)n1 [encorafenib]
Method in brief: as §1

[8] = compound: COC(=O)[C@H](CCSC)NC(=O)C1=C(C=C(C=C1)NC[C@H](CS)N)C2=CC=CC=C2
Method in brief: as §1

alisertib = compound: COc1cc(Nc2ncc3c(n2)-c2ccc(Cl)cc2C(c2c(F)cccc2OC)=NC3)ccc1C(=O)O [alisertib]
Method in brief: as §1

[9] = compound: COc1cc2nc(-c3cc(F)ccc3O)nc(N[C@@H]3CNC[C@H]3C(C)(C)O)c2cc1OC
Method in brief: as §1

gefitinib = compound: COc1cc2ncnc(Nc3ccc(F)c(Cl)c3)c2cc1OCCCN1CCOCC1 [gefitinib]
Method in brief: as §1

Sequence of UniProt Q15022 (Q15022 whole entry, looked up): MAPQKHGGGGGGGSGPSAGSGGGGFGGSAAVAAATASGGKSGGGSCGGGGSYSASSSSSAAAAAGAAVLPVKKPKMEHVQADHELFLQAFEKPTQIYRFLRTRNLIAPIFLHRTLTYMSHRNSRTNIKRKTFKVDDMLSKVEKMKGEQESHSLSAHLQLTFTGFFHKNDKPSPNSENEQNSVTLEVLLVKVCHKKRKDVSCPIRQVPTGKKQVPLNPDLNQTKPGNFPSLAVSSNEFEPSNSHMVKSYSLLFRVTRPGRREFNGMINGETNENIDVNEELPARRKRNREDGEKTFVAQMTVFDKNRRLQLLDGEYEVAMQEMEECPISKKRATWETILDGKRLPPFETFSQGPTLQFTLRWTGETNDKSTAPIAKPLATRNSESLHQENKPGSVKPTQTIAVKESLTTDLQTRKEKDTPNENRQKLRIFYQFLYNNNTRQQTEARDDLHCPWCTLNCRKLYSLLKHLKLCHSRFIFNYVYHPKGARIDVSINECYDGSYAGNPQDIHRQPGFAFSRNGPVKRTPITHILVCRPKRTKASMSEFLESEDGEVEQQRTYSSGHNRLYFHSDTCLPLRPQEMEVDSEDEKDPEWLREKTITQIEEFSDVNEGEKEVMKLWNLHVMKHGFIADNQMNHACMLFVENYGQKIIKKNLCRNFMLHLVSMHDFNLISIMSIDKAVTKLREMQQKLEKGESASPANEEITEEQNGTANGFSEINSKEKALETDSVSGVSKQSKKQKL
Sequence of UniProt Q15633 (Q15633 whole entry, looked up): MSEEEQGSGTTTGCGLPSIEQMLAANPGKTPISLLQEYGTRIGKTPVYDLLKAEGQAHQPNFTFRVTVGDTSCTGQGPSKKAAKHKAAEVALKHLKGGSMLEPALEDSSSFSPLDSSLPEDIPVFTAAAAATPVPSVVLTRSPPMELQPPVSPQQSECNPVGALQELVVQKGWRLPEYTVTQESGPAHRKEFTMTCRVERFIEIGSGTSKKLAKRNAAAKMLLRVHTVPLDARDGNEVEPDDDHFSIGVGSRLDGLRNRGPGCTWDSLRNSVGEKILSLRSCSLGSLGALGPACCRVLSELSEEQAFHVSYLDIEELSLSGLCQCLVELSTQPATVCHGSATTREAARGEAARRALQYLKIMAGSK
Sequence of UniProt O43808 (O43808 whole entry, looked up): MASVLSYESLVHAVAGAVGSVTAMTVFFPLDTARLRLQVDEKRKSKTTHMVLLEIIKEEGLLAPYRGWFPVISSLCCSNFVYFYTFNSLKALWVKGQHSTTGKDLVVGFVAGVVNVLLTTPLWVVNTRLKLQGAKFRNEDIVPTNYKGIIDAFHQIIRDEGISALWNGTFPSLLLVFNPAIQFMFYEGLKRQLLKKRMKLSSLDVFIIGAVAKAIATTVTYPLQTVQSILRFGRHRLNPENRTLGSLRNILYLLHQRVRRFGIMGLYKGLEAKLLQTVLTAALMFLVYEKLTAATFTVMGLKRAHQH
Sequence of UniProt P49281 (P49281 whole entry, looked up): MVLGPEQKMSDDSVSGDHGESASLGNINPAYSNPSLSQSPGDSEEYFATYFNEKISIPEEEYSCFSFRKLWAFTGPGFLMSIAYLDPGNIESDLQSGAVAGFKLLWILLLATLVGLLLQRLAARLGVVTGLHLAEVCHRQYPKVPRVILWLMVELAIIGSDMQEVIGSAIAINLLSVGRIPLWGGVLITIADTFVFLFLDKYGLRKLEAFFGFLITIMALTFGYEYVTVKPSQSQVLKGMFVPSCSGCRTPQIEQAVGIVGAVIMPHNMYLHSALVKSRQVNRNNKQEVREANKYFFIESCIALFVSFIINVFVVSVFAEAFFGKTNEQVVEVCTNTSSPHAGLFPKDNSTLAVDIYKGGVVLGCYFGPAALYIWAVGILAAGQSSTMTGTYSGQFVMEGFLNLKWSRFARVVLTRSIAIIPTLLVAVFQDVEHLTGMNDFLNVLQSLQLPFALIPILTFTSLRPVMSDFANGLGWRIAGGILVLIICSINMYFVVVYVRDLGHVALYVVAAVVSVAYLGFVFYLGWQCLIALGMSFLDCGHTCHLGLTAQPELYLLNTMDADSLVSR
Sequence of UniProt Q9HBM1 (Q9HBM1 whole entry, looked up): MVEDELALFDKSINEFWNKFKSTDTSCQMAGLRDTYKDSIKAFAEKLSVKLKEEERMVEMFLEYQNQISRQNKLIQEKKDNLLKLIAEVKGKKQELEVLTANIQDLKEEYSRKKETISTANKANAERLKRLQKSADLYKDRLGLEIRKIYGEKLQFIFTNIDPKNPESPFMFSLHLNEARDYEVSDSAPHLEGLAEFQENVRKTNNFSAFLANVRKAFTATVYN
Sequence of UniProt Q96SB4 (Q96SB4 whole entry, looked up): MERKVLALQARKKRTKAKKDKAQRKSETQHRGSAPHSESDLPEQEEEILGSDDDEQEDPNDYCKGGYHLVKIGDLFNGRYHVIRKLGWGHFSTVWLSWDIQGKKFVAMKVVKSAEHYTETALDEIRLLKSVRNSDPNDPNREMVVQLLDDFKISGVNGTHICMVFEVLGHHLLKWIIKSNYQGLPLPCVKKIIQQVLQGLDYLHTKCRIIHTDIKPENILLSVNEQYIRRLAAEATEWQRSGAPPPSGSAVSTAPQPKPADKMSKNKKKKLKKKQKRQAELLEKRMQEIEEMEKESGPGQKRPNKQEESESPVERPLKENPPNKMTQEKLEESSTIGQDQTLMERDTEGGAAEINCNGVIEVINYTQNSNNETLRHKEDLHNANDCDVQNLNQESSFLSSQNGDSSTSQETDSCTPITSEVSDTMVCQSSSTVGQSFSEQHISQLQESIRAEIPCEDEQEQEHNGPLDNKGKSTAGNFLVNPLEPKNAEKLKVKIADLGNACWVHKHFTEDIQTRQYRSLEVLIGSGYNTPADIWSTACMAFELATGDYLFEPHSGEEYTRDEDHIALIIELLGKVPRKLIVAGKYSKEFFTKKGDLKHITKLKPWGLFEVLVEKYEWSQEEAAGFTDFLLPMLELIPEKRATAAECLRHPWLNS
Sequence of UniProt P05455 (P05455 whole entry, looked up): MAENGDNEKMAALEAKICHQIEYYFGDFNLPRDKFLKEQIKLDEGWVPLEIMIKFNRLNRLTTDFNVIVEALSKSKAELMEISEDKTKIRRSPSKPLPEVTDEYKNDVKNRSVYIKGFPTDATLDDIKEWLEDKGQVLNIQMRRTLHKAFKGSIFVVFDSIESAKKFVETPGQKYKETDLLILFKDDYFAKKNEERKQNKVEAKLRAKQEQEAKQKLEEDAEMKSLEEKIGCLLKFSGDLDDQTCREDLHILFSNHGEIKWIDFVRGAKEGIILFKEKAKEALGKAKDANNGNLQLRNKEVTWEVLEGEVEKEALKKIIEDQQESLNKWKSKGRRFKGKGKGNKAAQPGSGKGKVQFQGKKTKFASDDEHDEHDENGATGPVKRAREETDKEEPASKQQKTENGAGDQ
Sequence of UniProt Q86US8 (Q86US8 whole entry, looked up): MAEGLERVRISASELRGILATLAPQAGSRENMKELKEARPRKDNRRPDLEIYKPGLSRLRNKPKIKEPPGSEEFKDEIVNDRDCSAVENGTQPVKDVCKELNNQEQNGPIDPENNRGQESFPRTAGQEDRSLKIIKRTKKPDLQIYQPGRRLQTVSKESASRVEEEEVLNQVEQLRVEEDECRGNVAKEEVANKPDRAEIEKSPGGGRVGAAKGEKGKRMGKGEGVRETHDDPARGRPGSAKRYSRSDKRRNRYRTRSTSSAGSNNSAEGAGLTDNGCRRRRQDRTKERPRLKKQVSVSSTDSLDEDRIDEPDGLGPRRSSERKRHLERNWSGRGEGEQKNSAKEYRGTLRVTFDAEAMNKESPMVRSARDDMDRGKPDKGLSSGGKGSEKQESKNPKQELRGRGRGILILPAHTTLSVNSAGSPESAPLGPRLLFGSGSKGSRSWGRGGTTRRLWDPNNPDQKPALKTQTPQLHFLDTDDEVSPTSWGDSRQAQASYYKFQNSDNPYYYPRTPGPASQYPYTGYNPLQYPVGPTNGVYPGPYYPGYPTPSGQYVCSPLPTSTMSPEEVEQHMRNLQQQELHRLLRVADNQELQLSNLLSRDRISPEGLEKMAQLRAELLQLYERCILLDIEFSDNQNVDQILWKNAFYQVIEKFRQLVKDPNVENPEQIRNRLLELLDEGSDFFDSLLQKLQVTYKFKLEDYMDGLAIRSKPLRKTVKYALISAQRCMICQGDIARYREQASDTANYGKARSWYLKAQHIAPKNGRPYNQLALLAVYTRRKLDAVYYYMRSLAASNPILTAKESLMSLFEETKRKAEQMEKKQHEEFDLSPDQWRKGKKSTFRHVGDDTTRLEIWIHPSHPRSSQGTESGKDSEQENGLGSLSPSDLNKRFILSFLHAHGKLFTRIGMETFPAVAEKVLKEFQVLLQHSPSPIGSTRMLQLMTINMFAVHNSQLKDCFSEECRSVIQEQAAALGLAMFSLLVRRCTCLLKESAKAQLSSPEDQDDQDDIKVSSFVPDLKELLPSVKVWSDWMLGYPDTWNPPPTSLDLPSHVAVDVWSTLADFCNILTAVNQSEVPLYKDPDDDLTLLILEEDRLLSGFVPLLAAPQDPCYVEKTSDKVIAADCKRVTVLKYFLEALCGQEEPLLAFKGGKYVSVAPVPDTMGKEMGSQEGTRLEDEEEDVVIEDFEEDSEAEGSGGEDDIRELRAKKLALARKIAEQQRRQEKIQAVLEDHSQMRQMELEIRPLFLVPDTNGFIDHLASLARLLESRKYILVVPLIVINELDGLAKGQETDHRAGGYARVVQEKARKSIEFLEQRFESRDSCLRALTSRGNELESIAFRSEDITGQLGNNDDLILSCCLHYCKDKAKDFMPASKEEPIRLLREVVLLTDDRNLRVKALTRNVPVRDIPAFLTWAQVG
Sequence of UniProt Q9Y3B4 (Q9Y3B4 whole entry, looked up): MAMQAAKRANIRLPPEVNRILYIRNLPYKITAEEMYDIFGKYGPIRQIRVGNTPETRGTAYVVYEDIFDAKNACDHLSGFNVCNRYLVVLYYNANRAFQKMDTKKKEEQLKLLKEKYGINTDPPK

Target | log2 fold change (vemurafenib) | log2 fold change [1] | log2 fold change (barasertib) | log2 fold change [2] | log2 fold change (volasertib) | log2 fold change [3] | log2 fold change [4] | log2 fold change [5] | log2 fold change (saracatinib) | log2 fold change (sotrastaurin) | log2 fold change (alvocidib) | log2 fold change (Tubastatin A) | log2 fold change [6] | log2 fold change (defactinib) | log2 fold change [7] | log2 fold change (encorafenib) | log2 fold change [8] | log2 fold change (alisertib) | log2 fold change [9] | log2 fold change (gefitinib)
SLC11A2 isoform 3 (UniProt P49281) | -0.009 | 0.043 | 0.019 | 0.073 | 0.026 | 0.036 | -0.082 | 0.074 | 0.028 | -0.012 | -0.032 | -0.047 | 0.031 | -0.001 | -0.008 | 0.063 | -0.027 | 0.128 | 0.021 | 0.295 (active)
SFN (UniProt P31947) | -0.038 | 0.003 | -0.025 | 0.006 | 0.029 | 0.023 | 0.521 (active) | -0.084 | -0.003 | -0.01 | 0.05 | 0.054 | -0.009 | 0.052 | -0.017 | -0.024 | 0.065 | 0.076 | 0.008 | -0.008
SRPK1 (UniProt Q96SB4) | 0.003 | 0.029 | -0.014 | 0.093 | -0.01 | 0.008 | 0.055 | -0.072 | 0.012 | 0.021 | 0.286 (active) | -0.062 | 0.189 | 0.106 | 0.008 | -0.029 | 0.102 | 0.006 | 0.015 | 0.018
SMG6 (UniProt Q86US8) | 0.12 | -0.006 | 0.014 | -0.139 | -0.031 | 0.038 | -0.16 | 0.141 | 0.036 | 0.098 | -0.067 | -0.062 | -0.112 | -0.027 | -0.059 | 0.148 | -0.01 | -0.044 | 0.008 | -0.069
SUZ12 (UniProt Q15022) | 0.012 | 0.022 | -0.012 | 0.024 | -0.001 | 0.012 | -0.026 | -0.002 | -0.019 | 0 | -0.004 | -0.012 | 0.009 | 0.049 | 0.027 | 0 | 0.101 | -0.057 | -0.062 | 0.062
SRSF2 (UniProt Q01130) | -0.001 | -0.014 | -0.007 | 0.02 | 0.002 | -0.065 | -0.232 | 0.153 | 0.033 | 0.024 | -0.135 | 0.084 | -0.017 | -0.018 | -0.005 | 0.033 | -0.016 | -0.004 | 0.016 | 0.015
TARBP2 (UniProt Q15633) | -0.035 | 0.092 | 0.093 | -0.145 | -0.034 | -0.016 | -0.02 | -0.093 | 0.035 | -0.006 | 0.016 | -0.147 | 0.038 | 0.017 | -0.026 | 0.037 | 0.072 | -0.039 | 0.008 | -0.01
SSB (UniProt P05455) | -0.004 | -0.02 | -0.001 | -0.011 | 0.011 | 0.002 | 0.011 | -0.021 | -0.015 | -0.016 | 0.057 | 0.018 | -0.02 | -0.019 | -0.015 | -0.029 | 0.022 | -0.003 | 0.002 | -0.008
STK39 (UniProt Q9UEW8) | 0.002 | 0.01 | 0.012 | -0.046 | -0.048 | 0.001 | -0.013 | -0.027 | -0.002 | 0.02 | 0.011 | -0.128 | -0.015 | 0 | -0.026 | -0.021 | 0.164 | -0.055 | 0.02 | 0.028
SLC25A17 (UniProt O43808) | -0.035 | -0.031 | 0.02 | 0.066 | 0.04 | -0.043 | -0.119 | 0.103 | 0.041 | 0.015 | -0.216 | 0.094 | 0.007 | -0.036 | 0.006 | 0.004 | -0.009 | 0.019 | -0.011 | 0.026
SMG7 (UniProt Q92540) | 0.073 | 0.011 | 0.098 | 0.071 | -0.044 | 0.074 | -0.038 | -0.014 | 0.045 | -0.02 | -0.003 | 0.008 | 0.018 | 0.076 | -0.017 | 0.025 | 0.202 | 0.015 | 0.132 | 0.032
SLC39A11 (UniProt Q8N1S5) | -0.082 | 0.073 | -0.126 | 0.067 | 0.011 | 0.028 | -0.043 | 0.147 | -0.108 | -0.009 | -0.02 | -0.065 | 0.107 | 0.338 | -0.111 | -0.059 | -0.23 | -0.047 | 0.097 | 0.059
SPC25 (UniProt Q9HBM1) | 0.011 | -0.008 | 0.036 | 0.006 | -0.019 | 0.012 | -0.083 | -0.004 | 0.013 | -0.013 | -0.015 | 0.009 | 0.024 | -0.017 | -0.014 | 0.034 | 0.014 | -0.008 | -0.043 | -0.011
STK24 (UniProt B4DR80) | 0.009 | 0.005 | 0 | -0.03 | -0.017 | 0.005 | 0.02 | -0.007 | 0.005 | 0.046 | -0.029 | 0.02 | -0.022 | 0.11 | -0.008 | -0.012 | -0.039 | -0.037 | 0.078 | -0.052
STK36 (UniProt Q9NRP7) | 0.188 | 0.038 | -0.073 | 0.302 | 0.01 | -0.445 | -0.532 | 0.442 | 0.077 | -0.072 | -0.33 | 0.331 | -0.048 | -0.263 | 0.528 | -0.027 | 0.042 | 0.081 | 0.199 | -0.093
SF3B6 (UniProt Q9Y3B4) | -0.006 | -0.003 | -0.026 | 0.027 | 0.014 | -0.003 | 0.061 | -0.013 | 0.028 | 0.018 | 0.05 | -0.037 | 0.016 | 0.017 | 0.071 | 0.014 | -0.003 | -0.011 | -0.027 | -0.172
